# Tau fibril ThT: blocks human tau fibril formation measured by thioflavin T; recombinant tau K18 P301L, heparin-induced fibrillization, ThT fluorescence; 270,000 tested, 2.1% active; P10636; Potency, µM (top dose mostly 57.4 µM), for the others: at the top dose activity, negative = inhibition, most hits filed as inhibitors; further: nearly all actives have a fitted effect of over 55% in size
# Target sequence (P10636 561-689 P618L limits assumed): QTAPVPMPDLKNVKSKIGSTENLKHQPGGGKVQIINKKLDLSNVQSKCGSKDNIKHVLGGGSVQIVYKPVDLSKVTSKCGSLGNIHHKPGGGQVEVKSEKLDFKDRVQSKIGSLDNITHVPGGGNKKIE
#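 Aggregation was driven by heparin (20 uM final) acting on recombinant tau […] bearing P301L in 100 mM sodium acetate pH 7; fibrils were detected with Thioflavin T.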
# RORg inh: blocks mouse ROR gamma transcriptional activity; Drosophila S2 Gal4-RORgamma UAS-luciferase reporter, 20 h; 310,000 tested, 5.4% active; P51450; Potency, µM (top dose mostly 53.6 µM), inactives show top-dose activity change, negative = inhibition, usual class: inhibitors; further: nearly all actives have a fitted effect of over 60% in size
# Target sequence (P51450 whole entry, looked up, the tested form may be a part): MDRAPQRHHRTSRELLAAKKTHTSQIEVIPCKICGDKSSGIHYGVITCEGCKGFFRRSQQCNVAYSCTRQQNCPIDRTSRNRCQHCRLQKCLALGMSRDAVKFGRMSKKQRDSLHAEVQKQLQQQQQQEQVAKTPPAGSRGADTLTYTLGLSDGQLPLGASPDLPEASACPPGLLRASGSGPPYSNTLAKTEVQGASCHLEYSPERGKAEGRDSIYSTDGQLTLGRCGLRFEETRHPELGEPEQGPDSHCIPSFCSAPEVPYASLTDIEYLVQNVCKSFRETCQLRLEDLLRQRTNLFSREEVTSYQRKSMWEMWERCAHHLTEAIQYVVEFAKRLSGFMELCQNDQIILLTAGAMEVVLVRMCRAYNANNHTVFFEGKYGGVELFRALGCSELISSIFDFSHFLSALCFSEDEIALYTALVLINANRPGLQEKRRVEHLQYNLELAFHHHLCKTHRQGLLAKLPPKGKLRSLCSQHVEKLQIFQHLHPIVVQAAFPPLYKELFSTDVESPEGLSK
#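 Using a luciferase readout, inhibitors were identified by reduced reporter activity in Drosophila cells coexpressing a copper-inducible Gal4–ROR gamma fusion and UAS-driven Photinus luciferase, incubated 20 hr after 700 uM copper sulfate.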
# Tau FP inhib: inhibitors of human tau fibril formation | P10636 | K18 P301L tau heparin fibrillization, Alexa594 FP, 6 h | Potency, µM (top dose mostly 57.7 µM), inactives show top-dose activity, negative = inhibition, hits mostly inhibitors | 280,000 tested, 0.39% active; further: nearly all actives have a fitted effect of over 55% in size
#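 K18 P301L tau (15 uM unlabeled/0.24 uM Alexa 594-labeled, final) + compound + heparin 20 uM final; 100 mM NaOAc pH 7; 6 hr 37 C; ThT 30 uM final added, 1 hr RT; FP ex 555/em 632 nm.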
# Gal4-VP16 FLuc: inhibits Gal4-VP16 luciferase reporter, ROR gamma counter-screen | Drosophila S2 Gal4-VP16 UAS-luciferase, luminescence, 20 h | Potency, µM (doses to about 53.6 µM), for the others: at the top dose activity, negative = inhibition, hits mostly inhibitors | 310,000 tested, 3.5% active;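 further: Gal4-VP16 expression switched on by copper sulfate through the metallothionein promoter; nearly all actives have a fitted effect of over 50% in size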
# Tau fluor cs: counter-screen for tau fibril formation inhibitors; tau K18 P301L Alexa594 fluorescence, heparin fibrillization; Potency, µM (top dose mostly 57.7 µM), for the others: at the highest dose activity change, negative = decrease; 280,000 tested, 0.93% active; further: nearly all actives have a fitted effect of over 55% in size
#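 Human tau K18 P301L (15 uM unlabeled, 0.24 uM Alexa 594-labeled) in 100 mM sodium acetate pH 7 with 20 uM heparin, 6 hr at 37 C. ThT 30 uM added, 1 hr ambient; Alexa 594 FP and total fluorescence read at 555/632 nm.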
# Starred values were filed as active, the others as inactive; ? = inconclusive; nt = no result given; [ ] = another dose, or the depositor's remark. This is a sample that favours compounds with a hit; in the whole collection about 7.3% have one here. The call rests on the fitted dose curve; in most records, active means well fitted curve in the direction sought with a large enough effect; inconclusive means small, poorly fitted or top-dose-only effect, or another doubt; inactive means no such curve, though single readings can be large; an effect the other way counts as inactive or inconclusive. On the % scale 0 is the no-effect control and ±100 the full control effect; potency means the concentration at half of the fitted maximal effect.
SMILES,Tau fibril ThT,RORg inh,Tau FP inhib,Gal4-VP16 FLuc,Tau fluor cs
CC(=O)c1c(C)oc2ccc(N(C(=O)c3ccncc3)S(=O)(=O)c3ccc(C)cc3C)cc12,?,nt,11.1%,nt,-12.5%
COc1ccc(S(=O)(=O)N2CCCC2)c(Cl)c1Cl,-10.2%,-2.5%,-5.0%,8.3%,-9.9%
O=C(CSc1ccccn1)Nc1nonc1[N+](=O)[O-],nt,5.62µM*,nt,5.01µM*,nt
O=C1CN(C(=O)c2ccccc2Br)C(c2ccc(F)cc2)c2cc(F)ccc2N1 (centres undefined),nt,16.7%,nt,-9.9%,nt
CC1=C(C(=O)OC(C)C)C(c2cccs2)NC(=S)N1 (centres undefined),-1.4%,12.6µM*,-12.9%,?,-7.9%
COc1ccc(/C=C2/C(=O)N(Cc3ccccc3)N=C2C)cc1,3.1%,?,4.2%,?,15.0%
NC(=S)c1cnn2c(-c3cccc(C(F)(F)F)c3)ccnc12,nt,3.98µM*,nt,10µM*,nt
C/C(=N\Nc1nc2ccccc2[nH]1)c1ccc2c(c1)OCO2,?,3.16µM*,8.7%,11.2µM*,?
O=C(CSc1nc2ncccc2o1)Nc1ccc(Cl)cc1F,-12.5%,nt,-1.3%,nt,-6.0%
O=C(NC(=S)N1CCN(Cc2ccccc2)CC1)c1cccnc1,6.3%,0.891µM*,-2.6%,2.51µM*,8.3%
O=S(=O)(Nc1ccc(O)c(Sc2nc3ccccc3s2)c1)c1cccc2ccccc12,5.3%,?,1.7%,7.94µM*,0.1%
CCC(=O)NC(=S)Nc1ccc(NC(=O)CC)cc1,-3.6%,17.6%,-5.2%,-3.9%,1.1%
O=c1[nH]c(C2CC2)nc2sc3c(c12)CCCC3,-0.9%,9.7%,4.9%,16.4%,7.1%
CCOC(=O)c1ccc(NC(=O)Cn2ncc(Cl)c(Cl)c2=O)cc1,?,?,-9.5%,10µM*,-6.7%
COc1ccc(-n2c(-c3ccc(Br)cc3)nc(=S)c3c2CCCC3)cc1,-9.7%,7.94µM*,0.9%,10µM*,0.0%
CC(=O)NC(=S)c1c(N)n(Cc2ccccc2)c(=O)n(C)c1=O,-13.8%,2.82µM*,-11.6%,2.82µM*,-14.2%
O=C(Nc1ccc(Cl)c(Cl)c1)Nc1nnc(CSc2ccccc2)s1,7.6%,?,3.55µM*,-25.9%,-28.5%
COC(=O)/C=C\c1cc(O)ccc1O,?,14.1µM*,0.2%,11.2µM*,-27.3%
CC1(C)CC(NC(=O)c2ccc(Br)o2)CC(C)(C)N1,nt,-14.0%,nt,2.6%,nt
CC(OC(=O)c1ccc(S(=O)(=O)N2CCCCC2)cc1)C(=O)NC1CCCCC1C (centres undefined),nt,12.3%,nt,5.0%,nt
Cc1nc(-c2ccc3c(c2)OCCCO3)cs1,-15.4%,-22.6%,1.6%,-12.5%,-8.3%
COc1cc(-c2nc3ccccc3s2)ccc1O,?,-7.2%,7.1%,-10.1%,?
O=C(Nc1ccc(Br)cc1Cl)NC1CC1,-5.9%,12.3%,0.6%,-14.0%,-0.9%
COc1ccc(OCC(=O)NC(=S)N2CCCc3ccccc32)cc1,?,?,8.5%,-4.7%,-26.2%
Cc1cccc(C(=O)N/N=C/c2ccc[nH]2)c1,?,7.94µM*,3.5%,12.6µM*,-10.5%
SMILES,Tau fibril ThT,RORg inh,Tau FP inhib,Gal4-VP16 FLuc,Tau fluor cs
Cc1nn2c(nc1=O)NNC2(C)C(C)(C)C (centres undefined),-19.5%,11.2µM*,-6.5%,-13.8%,-14.8%
CC1CCC(N2CC(=O)N(C3CCCCC3)C(c3ccc(Cl)cc3)C2=O)CC1 (centres undefined),-5.7%,nt,1.2%,nt,3.6%
O=C1C2C3C=CC(C3)C2C(=O)N1c1ccc2c(c1)OCO2 (centres undefined),31.6µM*,9.1%,?,-2.0%,?
O=C(O)c1ccc(Cl)c2c1C1C=CCC1C(c1ccccn1)N2 (centres undefined),14.1µM*,-2.5%,?,-7.8%,14.1µM*[quencher]
COC(=O)CC1C(=O)NCCN1C(=O)CSc1nc2ccccc2c(=O)n1CC(C)C (centres undefined),-5.5%,11.2µM*,-1.0%,?,-5.0%
CCCCCC(=O)NC(=S)NNC(=O)CC,?,11.2µM*,-3.0%,-4.4%,-9.5%
COc1ccc(NC(=S)Nc2cccc(C)n2)cc1,1.4%,?,-11.6%,4.47µM*,1.1%
c1ccc(C(NCCNC(c2ccccc2)c2ccccc2)c2ccccc2)cc1,-11.6%,12.6µM*,-10.7%,?,-12.0%
N=c1c2c(-c3ccccc3)c(-c3ccccc3)n(Cc3ccco3)c2ncn1CCO,2.4%,-9.8%,-2.1%,-11.6%,2.6%
Cc1cnc(CNC(=O)C2CCC(=O)N(CCc3cccc(F)c3)C2)[nH]1 (centres undefined),nt,-6.6%,nt,4.8%,nt
COc1ccccc1N1CCN(Cc2cc(COC(C)C)c3cccnc3c2O)CC1,?,nt,4.1%,nt,-29.7%
CC(C)(C)c1ccc(C(=O)Nc2ncn[nH]2)cc1,-9.9%,3.98µM*,2.9%,?,1.5%
O=C(COc1ccc2ccccc2c1)Nc1ccc(Br)cc1C(=O)O,nt,-25.1%,nt,?,nt
S=C(NCCc1ccccc1)N/N=C/C1CCCCC1,-7.9%,1.41µM*,8.2%,5.62µM*,-6.7%
COc1ccc(NCc2nc3ccccc3n2CCOc2ccccc2)cc1,-24.7%,15.8µM*,11.8%,-15.0%,-22.0%
O=C(OCc1cc(=O)n2nc(C3CC3)sc2n1)c1cccc(NC(=O)c2ccccc2Cl)c1,?,nt,1.8%,nt,-14.4%
CCCCCCCCn1ccc(=N)cc1,-2.8%,?,4.9%,7.08µM*,0.5%
CCCCC(NC(=O)COc1cc2c(c3oc(=O)cc(C)c13)CCC(C)(C)O2)C(=O)O (centres undefined),nt,5.2%,nt,-5.3%,nt
COc1ccc(/C=N/OCC(=O)N=Nc2c(O)[nH]c3ccc(Br)cc23)cc1OC,17.8µM*,-23.3%,?,?,?
O=C(Nc1ccc2c(c1)OCCO2)c1cccc(C(=O)Nc2ccc3c(c2)OCCO3)c1,nt,-13.2%,nt,11.2%,nt
O=C(CSC1=NNC(c2ccccn2)S1)Nc1ccccc1 (centres undefined),nt,1µM*,?,2.51µM*,-24.2%
CCOC(=O)c1c(NC(=O)c2ccccc2C(=O)O)sc2c1CCCC2,nt,37.3%,nt,3.9%,nt
CN(C)c1ccc(NC(=O)c2ccc(COc3cccc(Cl)c3)o2)cc1,11.2µM*,31.1%,?,-2.9%,?
S=c1nc(COc2ccccc2)[nH]c2ccccc12,nt,1.58µM*,nt,17.8µM*,nt
Clc1ccc(-c2csc(N/N=C\c3cccnc3)n2)cc1,?,-5.0%,0.6%,?,?

# Compound activity as filed in PubChem.
